Results reported in PubChem BioAssay (NCI).
Compounds without any hit were thinned out: in the full panel of roughly 83,000, 20% have a hit.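 Single-dose data. Exposure time 48 hours. Values below 10 considered active.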 Unmarked numbers belong to inactive results. Activity calls are given as the source filed them.

What was measured:
Test in all cases: NCI-60 one-dose screen, 48 h (100 = growth as untreated, 0 = no growth, -100 = all killed)
HCT-15 colon = details: 10 µM unless noted
HT29 colon = details: 10 µM unless noted
SNB-75 CNS = details: 10 µM unless noted
SNB-19 CNS = details: 10 µM unless noted
U251 CNS = details: 10 µM unless noted
SK-MEL-5 melanoma = details: 10 µM unless noted
UACC-62 melanoma = details: 10 µM unless noted
LOX IMVI melanoma = details: 10 µM unless noted
SK-MEL-28 melanoma = details: 10 µM unless noted
SK-MEL-2 melanoma = details: 10 µM unless noted
EKVX NSCLC = details: 10 µM unless noted
SN12C renal = details: 10 µM unless noted
UO-31 renal = details: 10 µM unless noted
TK-10 renal = details: 10 µM unless noted
ACHN renal = details: 10 µM unless noted
CAKI-1 renal = details: 10 µM
A498 renal = details: 10 µM unless noted
CCRF-CEM leukemia = details: 10 µM unless noted
MOLT-4 leukemia = details: 10 µM unless noted
PC-3 prostate = details: 10 µM unless noted

SMILES	growth (HCT-15 colon)	growth (HT29 colon)	growth (SNB-75 CNS) [%]	growth (SNB-19 CNS)	growth (U251 CNS)	growth (SK-MEL-5 melanoma)	growth (UACC-62 melanoma) [%]	growth (LOX IMVI melanoma)	growth (SK-MEL-28 melanoma)	growth (SK-MEL-2 melanoma)	growth (EKVX NSCLC)	growth (SN12C renal) [%]	growth (UO-31 renal)	growth (TK-10 renal)	growth (ACHN renal)	growth (CAKI-1 renal)	growth (A498 renal) [%]	growth (CCRF-CEM leukemia)	growth (MOLT-4 leukemia)	growth (PC-3 prostate)
CN1CCN(c2ccc(NC(=O)Nc3ccc4c(ccn4-c4cccc(C(N)=O)n4)c3)cc2C(F)(F)F)CC1	3.6% (active)	5.77% (active)	82.2	53.2%	33.8%	75%	94.1	-27.7% (active)	-53.6% (active)	21.1%	78.4%	84.1	75.6%	97.4%	71.8%	87.1%	85.3	8.43% (active)	3.75% (active)	
CS(=O)(=O)c1nccc(-c2c(-c3ccc(F)c(OCCc4ccc(F)cc4)c3)nc3sccn23)n1	-0.659% (active)	7.43% (active)	67.8	0.358% (active)	71.4%		57.9	51.5%	-71.5% (active)		-66.3% (active)	62.4	-51.8% (active)	84.8%	45.2%	44.7%	29.1	56.4%	14.4%	-62.2% (active)
COc1ccc(Oc2ccc(C3CC(c4cc(OC)c(OC)c(OC)c4)=NN3C(C)=O)cc2)cc1 (configuration not stated)	18.5%	31.7%	46	30.8%	24.9%	1.54% (active)	28.9	35.8%	43.3%	49%	25.4%	22.3	10.1%	20%	20.8%	36.1%	29.5	37.7%	14.2%	
Clc1ccccc1/C=C/c1nn2c(-c3ccncc3)nnc2s1	96.4%	111%	105	99.6%	106%	99.3%	94.3	98.1%	103%		94.2%	103	93.1%	126%	104%	87.9%	95.2	97.6%		
CCCCCCNC(=O)Oc1ccc(/C(=C(/C)c2ccccc2)c2ccc(OCCN(C)C)cc2)cc1	-32.3% (active)	-25.6% (active)	73.5	64.4%	54.7%	78.2%	52.8	13.8%	55.1%		72.2%	63.6	53.9%	83%	71.3%	50.9%	76.5	67.9%	34.7%	
C=CCn1c(SCC(=O)Nc2cccc(C(=O)/C=C/c3ccccc3Cl)c2)nc2ccccc2c1=O	75.4%	75%	70.9	78.5%	81.8%	98.8%	83.4	79.5%	92.3%		94.7%	91.5	73%	110%	96.3%	79.2%	82.8	93.8%		
C=C(C)C(=O)O[C@H]1C[C@@]2(C)OC(=CC2=O)/C(C)=C\[C@H]2OC(=O)C(=C)[C@H]12	1.22% (active)	1.99% (active)	33.3	49.1%	6.75% (active)			-58.6% (active)		-28% (active)	21.1%		-88.9% (active)	-76.3% (active)	-11.7% (active)	5.49% (active)		-31.8% (active)	-4.17% (active)	-2.26% (active)
O=C(O)c1ccc(-n2cc(CNc3ccc(Cl)cc3)c(-c3ccc(F)cc3)n2)cc1	79.6%	112%	131	96.5%	90.4%	84.8%	77.4	84.3%	95.6%	99.1%	81.1%	99	80.5%	119%	78.9%	83.8%	88.6	91.8%	85.4%	
